# PubChem BioAssay (NCATS)
# Inconclusive results are not listed. Where a call stands in place of a potency, no number is given. Calls of active or inactive are those of the source. Unless noted, the call rests on the fitted dose curve; in most records, active means well fitted curve in the direction sought with a large enough effect; inconclusive means small, poorly fitted or top-dose-only effect, or another doubt; inactive means no such curve, though single readings can be large; an effect the other way counts as inactive or inconclusive.
# What was measured:
# [1] = Primary qHTS for inhibitors of nuclear receptor binding SET domain protein 2 (NSD2) in an RCH-ACV wild type WT cells (2C) (AID 1645877); further: nearly all actives have a fitted effect of over 70% in size; further: potency means the concentration at half of the fitted maximal effect
# [2] = target: Catechol O-methyltransferase (Homo sapiens) (UniProt P21964); assay: Confirmatory Screen for Target Class Profiling of Small Molecule Inhibitors of Methyltransferases (AID 1745852; calls by dose curve); conditions: MTase-Glo luminescence, SAH detection, recombinant enzyme; measured here: COMT max response; stronger effect = lower value
# [3] = target: Guanidinoacetate N-methyltransferase (Homo sapiens) (UniProt Q14353); assay: as above; conditions: MTase-Glo luminescence, SAH detection, recombinant enzyme; at 57.3 µM (top of the series)
# [4] = target: Nicotinamide N-methyltransferase (Homo sapiens) (UniProt P40261); assay: as above; conditions: MTase-Glo luminescence, SAH detection, recombinant enzyme; measured here: NNMT max response; stronger effect = lower value
# [5] = target: Phenylethanolamine N-methyltransferase (Homo sapiens) (UniProt P11086); assay: as above; conditions: MTase-Glo luminescence, SAH detection, recombinant enzyme; measured here: PNMT max response; stronger effect = lower value
# [6] = NCATS anti-infectives library activity on HEK293 viability as a counter-qHTS vs the C. elegans viability qHTS (AID 1745854);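 further: HEK293 cells exposed to compounds for 24 hr before the viability read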
# In short: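 Counter-screen for cytotoxicity: HEK293, 24 hr, 37C, compounds up to 41.7 uM final (a dilution series, 1:5). Readout CellTiter-Glo luminescence, 10 min RT. Digitonin control, 83.3 uM final.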
# [7] = target: Metallo-beta-lactamase type 2 (Klebsiella pneumoniae) (UniProt C7C422); assay: qHTS to identify inhibitors of the New Delhi Metallo-beta-lactamase (NDM): assay validation screen against the NCATS LOPAC Collection (AID 1794843);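 further: nitrocefin turnover by NDM-1 measured as 485 nm absorbance at plateau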
# In short: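 NDM-1 at 2 nM final in 50 mM HEPES pH 7.0, 1 uM ZnSO4, 0.01% Tween20, preincubated with LOPAC compounds pinned in DMSO; 50 uM nitrocefin (stock) added. Hydrolysis read as absorbance at 485 nm in the plateau phase.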
# [8] = target: Glutathione peroxidase 1 (Homo sapiens) (UniProt P07203); assay: Primary qHTS Assay for Inhibitors of Recombinant Selenoprotein Glutathione Peroxidase 1 (GPX1) (AID 1845191); further: nearly all actives have a fitted effect of over 65% in size
# In short: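 GPX1 10 nM, GR 100 nM, GSH 1 mM, NADPH 0.5 mM, CHP 0.5 mM (final). 30-min cpd preincubation, RT. Ex340/Em450 read t=0, t=15 min.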
# [9] = target: Rap guanine nucleotide exchange factor 3 (Homo sapiens) (UniProt O95398); assay: Confirmatory qHTS for agonist of cAMP-regulated guanine nucleotide exchange factor 3 (EPAC1) (AID 1645881);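 further: EPAC1 catalysed release of BODIPY-GDP from Rap1B seen as fluorescence loss; nearly all actives have a fitted effect of over 75% in size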
# [10] = target: Rap guanine nucleotide exchange factor 4 (Homo sapiens) (UniProt Q8WZA2); assay: Confirmatory qHTS for agonist of cAMP-regulated guanine nucleotide exchange factor 4 (EPAC2) (AID 1645884);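 further: nucleotide exchange releases bodipy-GDP from Rap1 and this lowers its fluorescence; nearly all actives have a fitted effect of over 65% in size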
# [11] = target: Rap guanine nucleotide exchange factor 4 (Homo sapiens) (UniProt Q8WZA2); assay: Confirmatory qHTS for antagonist of cAMP-regulated guanine nucleotide exchange factor 4 (EPAC2) (AID 1645885); further: nearly all actives have a fitted effect of over 25% in size
# [12] = target: Rap guanine nucleotide exchange factor 3 (Homo sapiens) (UniProt O95398); assay: Counterscreen qHTS for antagonist of cAMP-regulated guanine nucleotide exchange factor 3 (EPAC1) (AID 1645888)
# In short: (§1)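 Measured: fluorescence of BODIPY-GDP bound to Rap1B, which falls as exchange proceeds. Conditions include 50 uM competing GDP, 5 and 30 min reads, and a later cAMP challenge for antagonist detection.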
# [13] = target: Rap guanine nucleotide exchange factor 3 (Homo sapiens) (UniProt O95398); assay: Counterscreen qHTS for agonist of cAMP-regulated guanine nucleotide exchange factor 3 (EPAC1) (AID 1645889); further: nearly all actives have a fitted effect of over 40% in size
# In short: as §1
# [14] = target: Phospholipid hydroperoxide glutathione peroxidase GPX4 (Homo sapiens) (UniProt P36969); assay: Primary qHTS Assay for Inhibitors of Recombinant Selenoprotein Glutathione Peroxidase 4 (GPX4) (AID 1845192); conditions: outcome: dose series up to 50 µM unless noted; further: nearly all actives have a fitted effect of over 65% in size
# In short: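 qHTS, GR-coupled: GPX4 200 nM + cpd 30 min RT → GSH 1 mM, NADPH 0.5 mM, GR 100 nM → CHP 0.5 mM start; fluor 340/450 at t0 and t15 min; no-enzyme wells as control.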
# [15] = target: Rap guanine nucleotide exchange factor 3 (Homo sapiens) (UniProt O95398); assay: Confirmatory qHTS for antagonist of cAMP-regulated guanine nucleotide exchange factor 3 (EPAC1) (AID 1645880); further: nearly all actives have a fitted effect of over 55% in size
# In short: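 Released BODIPY-GDP fluoresces less than Rap1-bound BODIPY-GDP; the signal is followed at 480/540 nm at 5-min intervals over 30 min, after 5 min at room temperature. Reactions contain 100 nM EPAC1, 250 nM RAP1B-BODIPY-GDP and 50 uM GDP; results are normalized to ATA and DMSO.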
# Rap guanine nucleotide exchange factor 4 (Homo sapiens), sequence (Q8WZA2 whole entry, looked up): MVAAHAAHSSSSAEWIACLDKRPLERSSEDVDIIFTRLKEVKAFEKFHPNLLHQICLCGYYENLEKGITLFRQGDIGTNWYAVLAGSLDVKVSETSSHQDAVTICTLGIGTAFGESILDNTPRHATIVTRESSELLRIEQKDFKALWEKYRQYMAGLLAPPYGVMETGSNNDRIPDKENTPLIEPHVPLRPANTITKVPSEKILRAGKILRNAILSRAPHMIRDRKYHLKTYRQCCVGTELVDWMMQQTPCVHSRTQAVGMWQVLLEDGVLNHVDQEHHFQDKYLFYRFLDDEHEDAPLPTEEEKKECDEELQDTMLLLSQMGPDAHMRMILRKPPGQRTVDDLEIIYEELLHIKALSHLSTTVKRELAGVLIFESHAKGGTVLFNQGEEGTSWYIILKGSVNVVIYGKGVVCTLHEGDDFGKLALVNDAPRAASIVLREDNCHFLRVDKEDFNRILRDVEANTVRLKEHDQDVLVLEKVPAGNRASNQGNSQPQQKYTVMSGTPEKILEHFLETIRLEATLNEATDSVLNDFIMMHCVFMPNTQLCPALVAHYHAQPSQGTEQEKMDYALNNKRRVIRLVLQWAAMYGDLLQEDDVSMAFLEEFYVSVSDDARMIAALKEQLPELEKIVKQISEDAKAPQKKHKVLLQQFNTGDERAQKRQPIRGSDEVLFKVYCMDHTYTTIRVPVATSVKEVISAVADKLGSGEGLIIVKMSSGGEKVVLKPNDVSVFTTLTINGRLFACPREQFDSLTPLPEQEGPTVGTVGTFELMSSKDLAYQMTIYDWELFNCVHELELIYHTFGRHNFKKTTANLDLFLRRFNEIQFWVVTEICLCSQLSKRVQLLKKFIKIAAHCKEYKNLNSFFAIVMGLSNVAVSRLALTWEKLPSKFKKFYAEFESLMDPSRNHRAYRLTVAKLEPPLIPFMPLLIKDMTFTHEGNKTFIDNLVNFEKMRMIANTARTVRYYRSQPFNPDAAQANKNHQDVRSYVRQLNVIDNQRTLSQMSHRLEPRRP
# Phospholipid hydroperoxide glutathione peroxidase GPX4 (Homo sapiens), sequence (P36969 whole entry, looked up): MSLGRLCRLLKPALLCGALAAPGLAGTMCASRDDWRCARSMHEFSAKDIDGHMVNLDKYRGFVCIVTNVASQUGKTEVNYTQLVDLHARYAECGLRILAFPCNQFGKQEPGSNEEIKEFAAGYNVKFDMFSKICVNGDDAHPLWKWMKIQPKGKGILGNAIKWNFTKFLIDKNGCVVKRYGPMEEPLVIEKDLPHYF
# Glutathione peroxidase 1 (Homo sapiens), sequence (P07203 whole entry, looked up): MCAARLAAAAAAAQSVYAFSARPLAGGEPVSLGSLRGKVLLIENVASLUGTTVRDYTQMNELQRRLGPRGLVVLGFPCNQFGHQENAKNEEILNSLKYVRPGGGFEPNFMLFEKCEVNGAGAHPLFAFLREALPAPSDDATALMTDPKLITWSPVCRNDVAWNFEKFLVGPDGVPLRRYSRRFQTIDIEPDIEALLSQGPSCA
# Metallo-beta-lactamase type 2 (Klebsiella pneumoniae), sequence (C7C422 whole entry, looked up): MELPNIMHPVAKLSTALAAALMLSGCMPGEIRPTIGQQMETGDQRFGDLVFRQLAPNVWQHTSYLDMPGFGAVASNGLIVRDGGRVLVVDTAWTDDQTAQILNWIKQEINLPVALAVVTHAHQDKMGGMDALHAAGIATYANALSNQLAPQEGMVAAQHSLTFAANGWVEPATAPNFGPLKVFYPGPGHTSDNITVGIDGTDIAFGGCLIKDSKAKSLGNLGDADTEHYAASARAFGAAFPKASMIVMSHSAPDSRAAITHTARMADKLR
# Rap guanine nucleotide exchange factor 3 (Homo sapiens), sequence (O95398 whole entry, looked up): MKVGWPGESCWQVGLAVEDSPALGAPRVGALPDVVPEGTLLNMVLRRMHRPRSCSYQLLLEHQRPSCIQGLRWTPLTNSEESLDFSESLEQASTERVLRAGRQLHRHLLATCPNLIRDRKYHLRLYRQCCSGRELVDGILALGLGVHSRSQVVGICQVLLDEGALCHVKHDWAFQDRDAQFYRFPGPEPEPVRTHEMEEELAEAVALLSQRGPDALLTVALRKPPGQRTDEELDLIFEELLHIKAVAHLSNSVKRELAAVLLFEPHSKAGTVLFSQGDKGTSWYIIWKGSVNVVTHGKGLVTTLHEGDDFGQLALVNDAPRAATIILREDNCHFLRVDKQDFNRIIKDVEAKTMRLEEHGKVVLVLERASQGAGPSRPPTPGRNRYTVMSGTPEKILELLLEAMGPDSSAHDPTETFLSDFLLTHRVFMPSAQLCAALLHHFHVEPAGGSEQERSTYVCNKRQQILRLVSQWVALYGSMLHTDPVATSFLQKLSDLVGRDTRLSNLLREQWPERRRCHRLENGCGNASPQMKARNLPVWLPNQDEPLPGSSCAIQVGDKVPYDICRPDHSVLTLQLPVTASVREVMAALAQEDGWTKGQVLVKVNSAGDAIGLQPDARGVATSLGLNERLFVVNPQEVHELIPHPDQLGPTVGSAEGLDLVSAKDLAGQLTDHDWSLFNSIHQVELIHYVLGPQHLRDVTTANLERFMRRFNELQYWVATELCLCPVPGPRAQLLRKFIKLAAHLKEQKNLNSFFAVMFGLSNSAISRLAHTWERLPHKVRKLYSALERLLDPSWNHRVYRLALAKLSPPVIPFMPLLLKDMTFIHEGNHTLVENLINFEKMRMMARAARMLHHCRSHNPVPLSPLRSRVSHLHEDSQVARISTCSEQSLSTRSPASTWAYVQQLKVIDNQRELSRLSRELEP
# Nicotinamide N-methyltransferase (Homo sapiens), sequence (P40261 whole entry, looked up): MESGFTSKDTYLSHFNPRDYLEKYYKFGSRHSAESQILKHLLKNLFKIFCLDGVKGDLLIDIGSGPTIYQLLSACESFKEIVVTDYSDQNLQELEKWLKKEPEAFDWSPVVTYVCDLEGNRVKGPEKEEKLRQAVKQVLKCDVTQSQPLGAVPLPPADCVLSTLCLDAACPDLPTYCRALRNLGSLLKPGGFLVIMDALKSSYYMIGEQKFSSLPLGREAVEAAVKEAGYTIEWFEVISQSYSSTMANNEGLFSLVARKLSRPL
# Catechol O-methyltransferase (Homo sapiens), sequence (P21964 whole entry, looked up): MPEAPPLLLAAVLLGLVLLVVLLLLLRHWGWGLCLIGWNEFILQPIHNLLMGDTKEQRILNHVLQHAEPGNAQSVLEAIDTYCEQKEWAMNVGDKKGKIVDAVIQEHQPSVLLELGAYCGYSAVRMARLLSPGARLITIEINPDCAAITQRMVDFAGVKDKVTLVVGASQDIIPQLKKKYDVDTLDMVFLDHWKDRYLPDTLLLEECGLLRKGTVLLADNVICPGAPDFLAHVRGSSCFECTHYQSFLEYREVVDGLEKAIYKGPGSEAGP
# Phenylethanolamine N-methyltransferase (Homo sapiens), sequence (P11086 whole entry, looked up): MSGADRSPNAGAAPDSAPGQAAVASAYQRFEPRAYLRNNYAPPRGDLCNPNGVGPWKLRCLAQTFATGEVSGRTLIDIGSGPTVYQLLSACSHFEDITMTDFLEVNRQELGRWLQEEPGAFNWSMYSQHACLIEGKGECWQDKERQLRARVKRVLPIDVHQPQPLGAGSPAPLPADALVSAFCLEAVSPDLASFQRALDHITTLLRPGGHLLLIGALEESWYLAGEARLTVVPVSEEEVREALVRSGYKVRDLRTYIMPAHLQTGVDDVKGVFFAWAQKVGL
compound,measurement,setting,value
CN(C)C/C=C(/c1ccc(Br)cc1)c1cccnc1,Potency,[1],inactive
CCCN(CCC)CCc1cccc2c1CC(=O)N2,Potency,[1],inactive
same,activity,[2],9.88%
same,"activity change, negative = inhibition",[3],6.02%
same,activity,[4],1.36%
same,activity,[5],4.72%
CC(=O)Nc1nnc(S(N)(=O)=O)s1,Potency,[1],inactive
same,outcome,[6],inactive
same,Potency,[7],inactive
same,Potency,[8],inactive
NC(=O)c1cn(Cc2c(F)cccc2F)nn1,Potency,[1],inactive
same,Potency,[7],inactive
same,Potency,[8],inactive
C#CCN(C)CCCOc1ccc(Cl)cc1Cl,Potency,[1],inactive
same,Potency,[7],inactive
same,Potency,[8],inactive
CCO/C([O-])=N/c1c[n+](N2CCOCC2)no1,Potency,[1],inactive
same,Potency,[7],inactive
same,Potency,[8],inactive
CCCNC(C)C(=O)Nc1ccccc1C (configuration not stated),Potency,[1],inactive
same,Potency,[7],inactive
same,Potency,[8],inactive
OCCN1CCN(CC/C=C2/c3ccccc3Sc3ccc(C(F)(F)F)cc32)CC1,Potency,[1],10.6 µM (active)
same,Potency,[9],inactive
same,Potency,[10],inactive
same,Potency,[11],inactive
same,outcome,[12],inactive
same,outcome,[13],inactive
same,Potency,[8],inactive
CC(C(=O)O)c1ccc(CC2CCCC2=O)cc1 (configuration not stated),Potency,[1],inactive
same,Potency,[7],inactive
same,Potency,[8],inactive
COC(=O)C1=C(C)NC(C)=C(C(=O)OCCN(C)Cc2ccccc2)C1c1cccc([N+](=O)[O-])c1 (configuration not stated),Potency,[1],23.7 µM (active)
same,Potency,[9],inactive
same,Potency,[10],inactive
same,Potency,[8],inactive
same,outcome,[14],inactive
CCCCOCCOCCOCc1cc2c(cc1CCC)OCO2,Potency,[1],inactive
same,outcome,[15],inactive
same,Potency,[9],inactive
same,Potency,[10],inactive
same,Potency,[8],inactive
same,outcome,[14],inactive
NC/C=C/C(=O)O,Potency,[1],inactive
same,Potency,[7],inactive
same,Potency,[8],inactive
CCN(Cc1ccncc1)C(=O)C(CO)c1ccccc1 (configuration not stated),Potency,[1],inactive
same,Potency,[7],inactive
same,Potency,[8],inactive
CN(C)C(=O)Oc1ccc[n+](C)c1,Potency,[1],inactive
same,Potency,[7],inactive
same,Potency,[8],inactive
O=C1NCN(c2ccccc2)C12CCN(CCCC(c1ccc(F)cc1)c1ccc(F)cc1)CC2,Potency,[1],2.66 µM (active)
same,Potency,[9],inactive
same,Potency,[10],inactive
same,Potency,[7],inactive
same,Potency,[8],inactive
